Assay results from the supplement of paper PMC10849652.
Targets with a hit are over-represented here; the source holds about 8,800 in all. About 0.5% of all pairs of compound and target were hits. A number with no mark means an inactive call.

Key:
Test in all cases: log2 fold change, soluble protein after heating vs DMSO (PISA); higher = thermal stabilisation; K562 lysate, 10 uM; active = over 0.2 and 3.5 SD of the protein, either way, in both replicates (recomputed)
[1] = compound: C#Cc1cccc(Nc2ncnc3cc(OCCOC)c(OCCOC)cc23)c1 [erlotinib]
Outline: (§1)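 K562 pellets were dounce-homogenised in PBS pH 7.4 containing 1 mM MgCl2, and the crude extract, at 1 mg/mL protein, was exposed to 10 μM compound for 30 min. Aliquots were heated for 3 min across 48°C-58°C, pooled, brought to 0.5% NP-40 at 4°C and spun at 21,000xg for 90 min, with the supernatant taken as soluble protein. TMTpro 16plex LC-MS/MS with equalised channel sums quantified that protein. Values are log-two fold changes in thermal stability relative to solvent controls, taken from duplicates.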

[2] = compound: C/C(=N\NC(=O)C1=CC(=CC=C1)S(=O)(=O)N2CCOCC2)/C3=C(C=CC(=C3)Cl)O
Outline: as §1

[3] = compound: C1=CC(=CC=C1C2=NC3=C(N2)C=C(C=C3)C(=O)N)OC4=CC=C(C=C4)Cl
Outline: as §1

[4] = compound: C1=CC2=C(C=CC(=C2)/C=C\3/C(=O)NC(=NCC4=CC=CS4)S3)N=C1
Outline: as §1

[5] = compound: C1=CC2=NC=CN=C2C=C1/C=C/3\C(=O)NC(=O)S3
Outline: as §1

[6] = compound: C1=CC=C(C=C1)C2=NC(=C(N2)C3=CC=NC=C3)C4=CC(=C(C=C4)Cl)O
Outline: as §1

[7] = compound: C1=CC=C2C(=C1)C3=NNC4=CC=CC(=C43)C2=O
Outline: as §1

[8] = compound: C1CCN(C1)C(=O)NC2=CC=CC(=C2)NC3=NC=C(C(=N3)NCCC4=CN=CN4)Br
Outline: as §1

[9] = compound: C1CN(CCC1(CC2=CC=C(C=C2)Cl)N)C3=NC=NC4=C3C=CN4
Outline: as §1

[10] = compound: C1COCCN1CCN2C3=CC=CC=C3N=C2NC(=O)C4=CC(=CC=C4)[N+](=O)[O-] [IRAK-1-4 Inhibitor I]
Outline: as §1

Sequence of UniProt P0DMB2 (P0DMB2 whole entry, looked up): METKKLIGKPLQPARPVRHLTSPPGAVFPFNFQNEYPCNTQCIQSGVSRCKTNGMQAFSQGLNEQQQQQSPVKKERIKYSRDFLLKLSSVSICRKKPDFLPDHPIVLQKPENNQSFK
Sequence of UniProt P13994 (P13994 whole entry, looked up): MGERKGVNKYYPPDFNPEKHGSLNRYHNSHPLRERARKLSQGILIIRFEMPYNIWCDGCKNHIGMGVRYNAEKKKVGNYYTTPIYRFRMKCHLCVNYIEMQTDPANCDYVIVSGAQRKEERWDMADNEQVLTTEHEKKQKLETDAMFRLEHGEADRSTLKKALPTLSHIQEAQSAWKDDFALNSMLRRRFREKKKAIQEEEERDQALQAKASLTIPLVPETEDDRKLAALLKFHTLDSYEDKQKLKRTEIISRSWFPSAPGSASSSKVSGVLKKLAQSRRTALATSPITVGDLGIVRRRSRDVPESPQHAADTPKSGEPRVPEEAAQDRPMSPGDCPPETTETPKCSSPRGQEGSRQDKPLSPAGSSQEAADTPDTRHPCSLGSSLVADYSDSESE
Sequence of UniProt Q9P281 (Q9P281 whole entry, looked up): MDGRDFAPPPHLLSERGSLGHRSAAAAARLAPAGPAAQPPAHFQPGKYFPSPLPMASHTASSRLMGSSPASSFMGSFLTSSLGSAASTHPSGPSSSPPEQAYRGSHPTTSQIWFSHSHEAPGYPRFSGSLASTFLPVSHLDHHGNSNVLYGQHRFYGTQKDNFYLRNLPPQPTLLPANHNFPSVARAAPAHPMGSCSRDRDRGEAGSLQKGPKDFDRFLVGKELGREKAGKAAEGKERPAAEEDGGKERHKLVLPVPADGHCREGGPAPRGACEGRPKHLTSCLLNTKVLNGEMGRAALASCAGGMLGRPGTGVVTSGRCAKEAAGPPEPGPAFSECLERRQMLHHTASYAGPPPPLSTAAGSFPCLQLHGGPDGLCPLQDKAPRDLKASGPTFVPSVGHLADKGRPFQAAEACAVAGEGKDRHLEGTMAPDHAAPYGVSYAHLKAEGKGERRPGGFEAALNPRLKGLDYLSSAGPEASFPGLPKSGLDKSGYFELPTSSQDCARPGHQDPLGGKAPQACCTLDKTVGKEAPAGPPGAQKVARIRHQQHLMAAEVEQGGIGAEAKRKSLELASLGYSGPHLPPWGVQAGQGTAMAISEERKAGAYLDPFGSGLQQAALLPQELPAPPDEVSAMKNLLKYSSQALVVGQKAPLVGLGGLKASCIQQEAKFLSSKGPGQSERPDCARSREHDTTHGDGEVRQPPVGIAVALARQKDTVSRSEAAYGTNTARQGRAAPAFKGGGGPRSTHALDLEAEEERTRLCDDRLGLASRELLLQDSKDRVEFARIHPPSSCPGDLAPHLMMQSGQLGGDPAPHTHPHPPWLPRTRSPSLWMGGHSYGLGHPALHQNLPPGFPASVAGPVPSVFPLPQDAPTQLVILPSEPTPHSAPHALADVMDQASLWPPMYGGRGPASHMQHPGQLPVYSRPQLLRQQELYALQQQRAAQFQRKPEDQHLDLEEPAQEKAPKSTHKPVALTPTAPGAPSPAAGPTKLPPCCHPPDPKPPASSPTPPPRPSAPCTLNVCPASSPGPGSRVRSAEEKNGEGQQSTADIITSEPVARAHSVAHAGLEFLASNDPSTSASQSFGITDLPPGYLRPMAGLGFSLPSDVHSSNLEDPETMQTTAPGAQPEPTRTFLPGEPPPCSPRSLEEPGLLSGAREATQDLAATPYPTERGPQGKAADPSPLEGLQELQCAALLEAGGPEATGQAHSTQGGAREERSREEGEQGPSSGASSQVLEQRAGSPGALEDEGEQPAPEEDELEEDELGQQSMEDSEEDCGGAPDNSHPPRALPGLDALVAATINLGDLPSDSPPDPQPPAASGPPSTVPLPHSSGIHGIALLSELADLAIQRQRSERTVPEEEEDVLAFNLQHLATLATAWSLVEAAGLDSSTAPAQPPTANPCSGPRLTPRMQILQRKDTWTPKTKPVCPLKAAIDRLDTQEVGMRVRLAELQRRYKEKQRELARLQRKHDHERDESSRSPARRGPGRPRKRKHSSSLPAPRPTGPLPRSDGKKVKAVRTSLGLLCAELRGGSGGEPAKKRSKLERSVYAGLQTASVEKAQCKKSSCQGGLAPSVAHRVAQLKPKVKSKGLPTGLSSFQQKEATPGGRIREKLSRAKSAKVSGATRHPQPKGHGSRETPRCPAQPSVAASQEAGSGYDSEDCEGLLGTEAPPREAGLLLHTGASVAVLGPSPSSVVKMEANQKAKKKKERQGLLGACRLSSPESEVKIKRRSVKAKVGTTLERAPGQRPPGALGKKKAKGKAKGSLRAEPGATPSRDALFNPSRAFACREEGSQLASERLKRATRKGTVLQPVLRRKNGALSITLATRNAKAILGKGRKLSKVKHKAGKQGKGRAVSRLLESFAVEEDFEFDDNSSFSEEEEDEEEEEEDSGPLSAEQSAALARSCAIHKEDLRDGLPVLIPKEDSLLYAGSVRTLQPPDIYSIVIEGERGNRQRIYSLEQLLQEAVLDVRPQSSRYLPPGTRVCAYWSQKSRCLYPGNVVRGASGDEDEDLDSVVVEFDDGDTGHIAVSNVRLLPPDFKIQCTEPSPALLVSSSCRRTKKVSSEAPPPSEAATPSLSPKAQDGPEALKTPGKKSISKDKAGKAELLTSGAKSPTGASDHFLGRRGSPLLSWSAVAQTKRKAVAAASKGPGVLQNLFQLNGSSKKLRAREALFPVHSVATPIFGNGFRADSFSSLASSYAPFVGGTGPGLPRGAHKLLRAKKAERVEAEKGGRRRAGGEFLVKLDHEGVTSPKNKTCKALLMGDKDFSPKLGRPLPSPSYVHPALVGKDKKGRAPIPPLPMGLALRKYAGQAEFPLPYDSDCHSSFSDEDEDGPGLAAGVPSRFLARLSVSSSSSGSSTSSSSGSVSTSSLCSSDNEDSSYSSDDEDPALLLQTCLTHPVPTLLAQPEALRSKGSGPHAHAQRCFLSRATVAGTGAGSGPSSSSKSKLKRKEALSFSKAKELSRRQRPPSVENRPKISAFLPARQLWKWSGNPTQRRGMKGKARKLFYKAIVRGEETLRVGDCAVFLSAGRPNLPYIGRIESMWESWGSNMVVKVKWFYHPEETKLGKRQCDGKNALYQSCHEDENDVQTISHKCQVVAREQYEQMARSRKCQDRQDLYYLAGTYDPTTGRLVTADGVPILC
Sequence of UniProt P30281 (P30281 whole entry, looked up): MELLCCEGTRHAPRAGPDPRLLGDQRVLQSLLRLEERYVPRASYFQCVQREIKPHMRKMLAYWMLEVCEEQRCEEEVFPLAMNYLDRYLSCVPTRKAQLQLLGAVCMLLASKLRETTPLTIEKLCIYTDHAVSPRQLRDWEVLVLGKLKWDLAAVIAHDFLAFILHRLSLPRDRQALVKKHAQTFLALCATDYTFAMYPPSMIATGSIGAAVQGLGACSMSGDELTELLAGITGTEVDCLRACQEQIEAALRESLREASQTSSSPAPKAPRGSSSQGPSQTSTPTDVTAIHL
Sequence of UniProt Q9NZM4 (Q9NZM4 whole entry, looked up): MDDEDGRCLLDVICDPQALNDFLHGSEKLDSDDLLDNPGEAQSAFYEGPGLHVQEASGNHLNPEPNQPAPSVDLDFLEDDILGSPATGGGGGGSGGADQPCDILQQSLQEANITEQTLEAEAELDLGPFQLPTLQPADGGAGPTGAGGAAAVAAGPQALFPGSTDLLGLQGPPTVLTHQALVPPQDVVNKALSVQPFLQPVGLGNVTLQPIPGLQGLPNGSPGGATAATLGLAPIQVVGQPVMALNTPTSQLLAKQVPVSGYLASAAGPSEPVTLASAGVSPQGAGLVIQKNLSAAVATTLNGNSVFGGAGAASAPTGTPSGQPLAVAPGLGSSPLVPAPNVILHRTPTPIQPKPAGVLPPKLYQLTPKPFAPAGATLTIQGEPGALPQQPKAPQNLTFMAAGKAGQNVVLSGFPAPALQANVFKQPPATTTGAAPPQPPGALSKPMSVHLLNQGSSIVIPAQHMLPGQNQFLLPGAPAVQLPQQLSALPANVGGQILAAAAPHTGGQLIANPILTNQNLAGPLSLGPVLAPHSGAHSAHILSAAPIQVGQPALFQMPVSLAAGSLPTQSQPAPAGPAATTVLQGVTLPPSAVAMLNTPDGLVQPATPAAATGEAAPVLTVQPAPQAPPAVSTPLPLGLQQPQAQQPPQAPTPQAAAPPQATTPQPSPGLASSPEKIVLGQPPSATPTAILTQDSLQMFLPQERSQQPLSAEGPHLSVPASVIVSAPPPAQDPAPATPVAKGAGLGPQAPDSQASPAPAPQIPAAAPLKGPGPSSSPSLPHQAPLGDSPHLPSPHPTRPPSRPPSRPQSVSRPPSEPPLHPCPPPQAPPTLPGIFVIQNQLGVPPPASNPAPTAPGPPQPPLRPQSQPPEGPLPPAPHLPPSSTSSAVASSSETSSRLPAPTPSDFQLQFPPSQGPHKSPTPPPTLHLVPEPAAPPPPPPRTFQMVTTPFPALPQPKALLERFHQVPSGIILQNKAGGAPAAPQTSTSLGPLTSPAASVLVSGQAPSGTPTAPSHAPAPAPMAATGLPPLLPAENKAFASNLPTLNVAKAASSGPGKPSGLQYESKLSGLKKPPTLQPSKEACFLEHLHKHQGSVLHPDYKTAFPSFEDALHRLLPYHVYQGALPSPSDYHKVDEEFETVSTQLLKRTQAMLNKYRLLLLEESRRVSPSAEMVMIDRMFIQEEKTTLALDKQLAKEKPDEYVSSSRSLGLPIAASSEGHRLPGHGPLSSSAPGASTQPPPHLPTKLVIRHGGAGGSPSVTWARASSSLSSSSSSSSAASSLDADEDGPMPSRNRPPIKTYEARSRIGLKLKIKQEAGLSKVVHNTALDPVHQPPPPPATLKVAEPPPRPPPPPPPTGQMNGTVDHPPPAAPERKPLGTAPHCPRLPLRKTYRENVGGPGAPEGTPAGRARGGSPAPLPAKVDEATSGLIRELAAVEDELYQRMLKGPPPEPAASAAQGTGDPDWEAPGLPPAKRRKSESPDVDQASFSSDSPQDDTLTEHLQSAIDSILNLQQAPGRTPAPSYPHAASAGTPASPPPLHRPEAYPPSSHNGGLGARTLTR
Sequence of UniProt Q9BUK0 (Q9BUK0 whole entry, looked up): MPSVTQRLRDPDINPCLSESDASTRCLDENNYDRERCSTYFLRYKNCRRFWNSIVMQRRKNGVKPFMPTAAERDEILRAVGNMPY

Target	log2 fold change [1]	log2 fold change [2]	log2 fold change [3]	log2 fold change [4]	log2 fold change [5]	log2 fold change [6]	log2 fold change [7]	log2 fold change [8]	log2 fold change [9]	log2 fold change [10]
CASP6 (UniProt P55212)	-0.006	0.031	-0.006	-0.004	0.006	0	-0.005	0.012	0.017	0.015
C18orf32 (UniProt Q8TCD1)	0.089	0.126	0.009	-0.06	-0.026	0.011	0.003	-0.049	-0.032	-0.026
CDK9 isoform 2 (UniProt P50750)	-0.055	-0.054	0.195	0.019	0.02	-0.01	0.019	0.102	0.005	-0.002
BRD4 (UniProt O60885)	-0.001	-0.011	0.059	0.013	-0.007	0.05	-0.061	-0.016	0.032	0.028
CBR1 (UniProt P16152)	0.011	0.025	-0.001	0.003	0.016	0.047	-0.001	-0.008	-0.006	-0.033
CASC1 (UniProt Q6TDU7)					1.74 (active)	-0.03				0.179
C8orf88 (UniProt P0DMB2)	-0.006		-0.185		0.028	-0.003				-0.013
CDKL5 (UniProt O76039)		-0.216		-0.08			0.339	0.423	0.085	
CDK11A (UniProt Q9UQ88)	0.053		-0.128		-0.037	0.027				-0.009
CDK2 (UniProt P24941)	-0.026	-0.152	0.051		-0.003	0.008	0.237	0.135	0.004	0.014
BBS7 (UniProt Q8IWZ6)	-0.095	0.146	-0.014	-0.034		0.057	-0.098	-0.068	0.082	0.022
CACUL1 (UniProt Q86Y37)	0.232	-0.048	0.087	0.044		0.027	0.045	0.042	0.023	0.016
B3GALT6 (UniProt Q96L58)	0.074		-0.04		0.022	-0.028				-0.049
CEP295 isoform 3 (UniProt Q9C0D2)	-0.063		-0.02		0.051	-0.092		0.015	0.111	-0.143
CEBPZOS (UniProt A8MTT3)	-0.038	0.013	0.004	0.003		-0.014	0.006	-0.011	0.005	-0.015
CANX (UniProt D6RHJ3)		-0.321		0.031			-0.022			
BNIP3 (UniProt Q12983)	-0.008		0.036		-0.013	0.028		0.031	0.02	0.057
BICRA (UniProt Q9NZM4)	0.204		0.231		0.12	0.065				0.115
ATPSCKMT (UniProt Q6P4H8)					0	0.075		-0.074	-0.006	-0.046
CHD9 (UniProt Q3L8U1)	-0.046	0.169	-0.167	0.191		0.043	-0.059			0.016
ATE1 (UniProt O95260)					0.005					
C9orf72 (UniProt Q96LT7)	-0.043		0.056		-0.01	-0.041		0.056	-0.068	-0.042

Target	log2 fold change [1]	log2 fold change [2]	log2 fold change [3]	log2 fold change [4]	log2 fold change [5]	log2 fold change [6]	log2 fold change [7]	log2 fold change [8]	log2 fold change [9]	log2 fold change [10]
BRAF, A0A2R8Y8E0		-0.005		0.001			0.119	0.067	-0.045	
C6orf120 (UniProt Q7Z4R8)	0.043		-0.014		0.008					
CCND3 (UniProt P30281)	-0.034		0.064		-0.03	0.106		-0.228	0.116	0.033
CARHSP1 (UniProt H3BNU9)					-0.215					
CDC14A isoform 2 (UniProt Q9UNH5)						0.082				-0.102
CASP7 isoform 3 (UniProt P55210)	0.104		0.008		-0.086	0.019		-0.013	0.098	0.241
CEP57L1 (UniProt Q8IYX8)	-0.064		0.118		-0.021	-0.041		-0.013	0.101	0.35
CENPV (UniProt Q7Z7K6)		-0.033		0.013	-0.093	-0.193	0.015	-0.037	0.012	0.013
CAD (UniProt H7BZB3)	0.126	-0.127	-0.28	-0.069			-0.034	-0.035	-0.007	
BUD13 (UniProt Q9BRD0)	-0.04		-0.02		0.054	0.054		-0.046	-0.162	-0.066
ATG4D (UniProt Q86TL0)					0.072	0.049		0.047	-0.074	-0.142
CHCHD7 isoform 4 (UniProt Q9BUK0)		-0.158		0.048	0.014	0.046	-0.012	0.006	0.072	-0.025
CHD4, A0A2R8Y521						0.259		-0.033	0.261	0.178
C3AR1 (UniProt Q16581)					0.145					
CAPNS1 (UniProt U3KPR7)					-0.105					
BRD2 isoform 2 (UniProt P25440)	-0.039		0.02	0.036	0	0.109	-0.014	-0.134	-0.114	0.003
BAHCC1 (UniProt Q9P281)	-0.047	0.026	0.076	-0.126			-0.009	-0.101	-0.11	
CCDC130 (UniProt P13994)	-0.045		0.28		0.032	-0.224		-0.152	-0.016	0.025
C15orf39 (UniProt Q6ZRI6)	-0.029		0.026		-0.031	0.052		0.019	-0.009	0.034
CAPNS1 (UniProt K7ES78)	0.193	-0.23	0.019	-0.275		-0.048	0.047			-0.09
CDC25A (UniProt P30304)	0.016		0.085			0				0.052
CEP128 (UniProt Q6ZU80)		-0.069		0	-0.234	0.236	-0.102	-0.138	-0.015	-0.212
